Assay [1] can be described thus: NCI Yeast Anticancer Drug Screen. Data for the rad50 strain (AID 155).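 Further: 0% = growth of vehicle-only cultures of the same strain.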 The following applies: S. cerevisiae rad50 strain growth inhibition, hits give high values. The method, boiled down:
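Relative growth inhibition (compound vs vehicle) was measured in yeast with a defined repair-gene alteration.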

Assay [2] is described as follows: NCI Yeast Anticancer Drug Screen. Data for the mec2-1 strain (AID 157). The note with it: S. cerevisiae mec2-1 strain, hits give high values. The method, boiled down:
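Using mec2-1 yeast: add compound, measure growth, express inhibition versus vehicle-treated cultures.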

Assay [3] in a line: NCI Yeast Anticancer Drug Screen. Data for the sgs1 mgt1 strain (AID 161).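 Further: 0% = growth of cultures given vehicle only.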 The following applies: S. cerevisiae sgs1 mgt1 strain, hits give high values. The method, boiled down: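 Percent growth inhibition was derived by comparing compound-exposed mutant yeast with vehicle-exposed cultures. The strain carries alterations in DNA damage repair.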
Assay [4] can be described thus: NCI Yeast Anticancer Drug Screen. Data for the cln2 rad14 strain (AID 165).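 Further: 0% = growth equal to vehicle treated cultures.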 The note with it: S. cerevisiae cln2 rad14 strain, hits give high values. The method, boiled down: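 Yeast strain cln2 rad14, bearing defects in cell cycle control and DNA repair, serves as the test system; values reflect growth inhibition compared with vehicle.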
The nature of assay [5]: NCI Yeast Anticancer Drug Screen. Data for the bub3 strain (AID 167). The note with it: S. cerevisiae bub3 mutant strain, hits give high values. The method, boiled down: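 Screening used yeast with an engineered genetic alteration affecting cell cycle control. Compound-exposed cultures were compared with vehicle cultures, and reduced growth was taken as inhibition.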
Assay [6] is described as follows: NCI Yeast Anticancer Drug Screen. Data for the mlh1 rad18 strain (AID 175). The note with it: S. cerevisiae mlh1 rad18 strain growth inhibition, hits give high values. An outline of the steps: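 Steps: expose repair-defective yeast to compound; measure growth; express inhibition against vehicle-treated controls.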
Where [7] appears, read: at 5.0 µM (retest, dose inferred, filed as 0.5).
Where [8] appears, read: at 50.0 µM (retest, dose inferred, filed as 5.0).

“And” between values parts separate entries of the source, which are not always exact repeats. Equal values may be shown once. The panel holds about 79,000 compounds, 15% with a hit somewhere; the sample as a whole holds those more often. Values without a mark were called inactive. The source made the active and inactive calls. No stated cut-off is given here; in the data, active means growth inhibition above about 70%; inactive means the rest.

`C=CCc1c2c(ccc(=O)c1O)-c1c(cc(OC)c(OC)c1OC)CCC2NC(C)=O` (centres undefined): the growth inhibition in assay [1] (setting [7]) was -3%; in assay [1] (setting [8]), 94% (active); in assay [1] (at 50.0 µM), 70.3% (active); in assay [2] (setting [7]) it was 4%; in assay [2] (setting [8]), 98% (active); in assay [2] (at 50.0 µM), 60.5%. The growth inhibition was -20% in assay [3] (setting [7]); 70% (active) in assay [3] (setting [8]); 64.6% in assay [3] (at 50.0 µM); -12% in assay [4] (setting [7]); 93% (active) in assay [4] (setting [8]); 72% (active) in assay [4] (at 50.0 µM). The growth inhibition in assay [5] (setting [7]) was -13%; in assay [5] (setting [8]) it was 97% (active); in assay [5] (at 50.0 µM), 53.3%; in assay [6] (setting [7]), 8%; in assay [6] (setting [8]), 97% (active); in assay [6] (at 50.0 µM), 67%.

`COc1ccc2nc3cc(Cl)ccc3c(NCCCNCc3cc(OC)c(OC)c(OC)c3)c2c1`: the growth inhibition in assay [1] (setting [7]) was 18%; in assay [1] (setting [8]), 92% (active); in assay [1] (at 50.0 µM), 98.2% (active); in assay [2] (setting [7]), -3%; in assay [2] (setting [8]) it was 62%; in assay [2] (at 50.0 µM), 98.3% (active). Also, the growth inhibition is 6% in assay [3] (setting [7]); 87% (active) in assay [3] (setting [8]); 98.3% (active) in assay [3] (at 50.0 µM); 21% in assay [4] (setting [7]); 83% (active) in assay [4] (setting [8]); 98.8% (active) in assay [4] (at 50.0 µM). The growth inhibition in assay [5] (setting [7]) is 22%; in assay [5] (setting [8]) it was 82% (active); in assay [5] (at 50.0 µM) it was 98.8% (active); in assay [6] (setting [7]) it was 3%; in assay [6] (setting [8]), 92% (active); in assay [6] (at 50.0 µM), 98% (active).

As to `Cc1ccc(C23C=CC(c4ccccc4)(C2)C2C(=O)OC(=O)C23)cc1` (centres undefined), the growth inhibition in assay [1] (setting [7]) was 86% (active); in assay [1] (setting [8]), 96% (active); in assay [1] (at 50.0 µM) it was 98.5% (active); in assay [2] (setting [7]) it was 85% (active); in assay [2] (setting [8]) it was 97% (active); in assay [2] (at 50.0 µM) it was 98.5% (active). In addition, the growth inhibition in assay [3] (setting [7]) is 81% (active); in assay [3] (setting [8]) it was 98% (active); in assay [3] (at 50.0 µM), 98.6% (active); in assay [4] (setting [7]), 36%; in assay [4] (setting [8]), 97% (active); in assay [4] (at 50.0 µM) it was 92.2% (active). Also, the growth inhibition in assay [5] (setting [7]) was 85% (active); in assay [5] (setting [8]), 97% (active); in assay [5] (at 50.0 µM), 98.7% (active); in assay [6] (setting [7]), 79% (active); in assay [6] (setting [8]) it was 97% (active); in assay [6] (at 50.0 µM), 95.8% (active).

As to `OC1CN(Cc2ccccc2)C[C@@H]1O` (some centres undefined), the growth inhibition in assay [1] (setting [7]) is 8%; in assay [1] (setting [8]), 99% (active); in assay [1] (at 50.0 µM) it was 23%; in assay [2] (setting [7]), 11%; in assay [2] (setting [8]), 99% (active); in assay [2] (at 50.0 µM) it was -7.9%. Also, the growth inhibition in assay [3] (setting [7]) is 10%; in assay [3] (setting [8]), 99% (active); in assay [3] (at 50.0 µM), -4.5%; in assay [4] (setting [7]), 17%; in assay [4] (setting [8]) it was 93% (active); in assay [4] (at 50.0 µM), 59.6%. Further, the growth inhibition is 11% in assay [5] (setting [7]); 99% (active) in assay [5] (setting [8]); -0.5% in assay [5] (at 50.0 µM); 25% in assay [6] (setting [7]); 99% (active) in assay [6] (setting [8]); 36.8% in assay [6] (at 50.0 µM).

As for `c1ccc(Cc2cc3ccccc3c3ccccc23)cc1`, the growth inhibition was 4% in assay [1] (setting [7]); 14% in assay [1] (setting [8]); 20.1% in assay [1] (at 50.0 µM); 5% in assay [2] (setting [7]); 23% in assay [2] (setting [8]); 14.9% in assay [2] (at 50.0 µM). Moreover, the growth inhibition in assay [3] (setting [7]) is 2%; in assay [3] (setting [8]), -3%; in assay [3] (at 50.0 µM), -6.6%; in assay [4] (setting [7]), 16%; in assay [4] (setting [8]), 6%; in assay [4] (at 50.0 µM), -0.55%. For the same compound, the growth inhibition in assay [5] (setting [7]) is 2%; in assay [5] (setting [8]), 3%; in assay [5] (at 50.0 µM), 91.3% (active); in assay [6] (setting [7]), 4%; in assay [6] (setting [8]), -2%; in assay [6] (at 50.0 µM), 82.5% (active).

Take `Fc1ccc(/C=C2\COCC3=C2NC(=S)NC3c2ccc(F)cc2)cc1` (centres undefined): the growth inhibition was 32% in assay [1] (setting [7]); 98% (active) in assay [1] (setting [8]); 88.6% (active) in assay [1] (at 50.0 µM); 28% in assay [2] (setting [7]); 99% (active) in assay [2] (setting [8]); 93% (active) in assay [2] (at 50.0 µM). The growth inhibition in assay [3] (setting [7]) is 72% (active); in assay [3] (setting [8]), 99% (active); in assay [3] (at 50.0 µM), 91.2% (active); in assay [4] (setting [7]), 59%; in assay [4] (setting [8]), 99% (active); in assay [4] (at 50.0 µM) it was 90.5% (active). Also, the growth inhibition in assay [5] (setting [7]) is 77% (active); in assay [5] (setting [8]), 100% (active); in assay [5] (at 50.0 µM) it was 90.7% (active); in assay [6] (setting [7]), 26%; in assay [6] (setting [8]), 98% (active); in assay [6] (at 50.0 µM), 90.7% (active).

Consider `C=CCNC(=O)c1ccccc1SC(C)=O`, for which the growth inhibition in assay [1] (setting [7]) was 14%; in assay [1] (setting [8]) it was 99% (active); in assay [1] (at 50.0 µM), 88.9% (active); in assay [2] (setting [7]) it was 33%; in assay [2] (setting [8]), 99% (active); in assay [2] (at 50.0 µM), 91.5% (active). Also, the growth inhibition was 20% in assay [3] (setting [7]); 99% (active) in assay [3] (setting [8]); 89% (active) in assay [3] (at 50.0 µM); 23% in assay [4] (setting [7]); 96% (active) in assay [4] (setting [8]); 72% (active) in assay [4] (at 50.0 µM). The growth inhibition in assay [5] (setting [7]) was 52%; in assay [5] (setting [8]), 99% (active); in assay [5] (at 50.0 µM), 89.2% (active); in assay [6] (setting [7]), 18%; in assay [6] (setting [8]), 99% (active); in assay [6] (at 50.0 µM), 89.3% (active).

Consider `N#CNC1=NCOCN1`, for which the growth inhibition in assay [1] (setting [7]) was -3%; in assay [1] (setting [8]), 6%; in assay [1] (at 50.0 µM), -1.6% and 21.8%; in assay [2] (setting [7]), 2%; in assay [2] (setting [8]), 10%; in assay [2] (at 50.0 µM), 22.4% and 1.35%. Besides, the growth inhibition in assay [3] (setting [7]) is 2%; in assay [3] (setting [8]), -9%; in assay [3] (at 50.0 µM), 13.8% and 8.55%; in assay [4] (setting [7]) it was 4%; in assay [4] (setting [8]) it was 11%; in assay [4] (at 50.0 µM) it was 13.3% and 18.8%. The growth inhibition in assay [5] (setting [7]) was -12%; in assay [5] (setting [8]) it was -3%; in assay [5] (at 50.0 µM) it was 10.1% and -8.85%; in assay [6] (setting [7]), 12%; in assay [6] (setting [8]), 9%; in assay [6] (at 50.0 µM), 64.4% and 18.4%.

For the origin of these results see PubChem BioAssay (NCI).
